Screening results from PubChem BioAssay.
STAT3 blocker – reduces IL-6 driven STAT3 reporter signal; AID 862; U3A cells, IL-6 STAT3-luciferase reporter, luminescence; host cell line lacks STAT1; hit rate 0.89% among 190,000; inhibition, % at 5.5 µM;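 active = inhibition above the mean inhibition across all screened compounds plus 3 SD, cut at about 44% in these data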;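 note: 0% = DMSO only wells and 100% = 100 µM nifuroxazide control wells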
PPC-1+TRAIL kill – compounds killing PPC-1 cancer cells with TRAIL present (potentiator screen, no TRAIL-free arm); PPC-1 cells + TRAIL, ATPLite viability luminescence; cell killing (% activity), % at 4 µM or 5 µM; hit rate 0.41% among 220,000; AID 1443;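 active = cell killing above 50% in the first pass at 4 µM, then a duplicate retest at 5 µM averaging 50% or more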;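 note: plate controls were cells with TRAIL plus DMSO for no effect and medium-only wells lacking cells for full effect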
STAT1 blocker – reduces IFN-gamma driven STAT1 reporter signal; NIH 3T3 STAT1-luciferase reporter, luminescence; AID 920; hit rate 0.35% among 200,000; inhibition, % at 5.5 µM;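 active = inhibition above a set limit, the mean inhibition across all tested compounds plus 3 SD, cut at about 34% in these data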;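 note: 0% = IFN-gamma with DMSO and 100% = IFN-gamma with 300 µM nifuroxazide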
HSF1 inh – HSF1 inhibition; NIH3T3-HGL HSE-luciferase, MG132-induced, luminescence 8 h; active compounds read low; activity change, negative = inhibition, % at 7.5 µM (by protocol); hit rate 0.77% among 300,000;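 active = more than half of replicate wells show activity change below -50%, luminescence cut by over half; inconclusive = some wells, but at most half, below -50%; inactive = no replicate well below -50%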;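 note: luciferase reports HSF-1 transcriptional activity via heat shock element; 0% = median of DMSO wells and -100% = zero luminescence signal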
HSP90 refold inh – HSP90 refolding inhibition in rabbit reticulocyte lysate; hit rate 0.91% among 290,000; AID 1789; inhibition, % at 5.6 µM; luciferase refolding luminescence, 3 h;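 active = inhibition above the screen-wide mean plus 3 SD, computed separately per campaign, cut at about 16% in these data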;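 note: 0% = DMSO wells and 100% = 60 µM geldanamycin wells; inhibitors lower the luminescence because luciferase stays unfolded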
TRAIL sens C8 – caspase-8 TRAIL sensitization. hit rate 1% among 360,000. inhibition (viability loss, TRAIL sensitization), % at 10 µM. NB7+C8 cells + TRAIL, ATPlite viability luminescence;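 active = compounds causing at least 50% loss of cell viability in the single-dose screen, relative to plate controls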
HSP90 inh confirm – confirmation of HSP90 inhibitors | shares compounds with HSP90 refold inh | rabbit reticulocyte lysate, luciferase refolding luminescence, 3 h | inhibition, % at 5.9 µM | hit rate 64% among 2,300; in the data active = inhibition above about 18%;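 note: 0% = vehicle wells and 100% = reference inhibitor wells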
luciferase ctr – firefly luciferase inhibition, HSP90 counter-screen. shares compounds with HSP90 refold inh. purified native firefly luciferase, luminescence. inhibition, % at 5.9 µM. hit rate 48% among 2,300;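 active = inhibition above the mean inhibition of all tested sample wells plus 3 SD, cut at about 10% in these data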;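 note: 0% = DMSO with luciferase and 100% = wells lacking luciferase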
Target sequence (P08659 whole entry, looked up): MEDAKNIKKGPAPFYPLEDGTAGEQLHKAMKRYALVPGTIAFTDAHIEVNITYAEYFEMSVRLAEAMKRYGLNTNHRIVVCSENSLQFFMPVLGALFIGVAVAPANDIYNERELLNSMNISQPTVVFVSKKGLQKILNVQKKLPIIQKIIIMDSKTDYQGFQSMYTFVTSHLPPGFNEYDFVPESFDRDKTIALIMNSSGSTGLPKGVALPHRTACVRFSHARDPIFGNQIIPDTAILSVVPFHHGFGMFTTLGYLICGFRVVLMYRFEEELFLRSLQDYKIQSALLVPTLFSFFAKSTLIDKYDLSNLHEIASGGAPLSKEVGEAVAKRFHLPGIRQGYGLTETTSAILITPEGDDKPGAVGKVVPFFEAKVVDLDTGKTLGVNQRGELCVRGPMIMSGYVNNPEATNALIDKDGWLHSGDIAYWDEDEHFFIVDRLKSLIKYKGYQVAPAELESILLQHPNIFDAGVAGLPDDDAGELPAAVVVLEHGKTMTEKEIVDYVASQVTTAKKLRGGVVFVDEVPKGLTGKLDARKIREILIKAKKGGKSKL
* hit, by the source's call; ? = inconclusive; nt = no result shown. A selection: hits, their analogues and other compounds. The true share with any hit is near 2.4%.

SMILES	STAT3 blocker	PPC-1+TRAIL kill	STAT1 blocker	HSF1 inh	HSP90 refold inh	TRAIL sens C8	HSP90 inh confirm	luciferase ctr
CCOC(=O)C(Cc1ccc(O)c([N+](=O)[O-])c1)N1C(=O)c2ccccc2C1=O (stereo not given)	nt	nt	nt	nt	nt	-12.7	nt	nt
Cc1ccc(C(=O)Nc2ccnc(-c3cccnc3)n2)cc1	14.6	-3.3	-23.2	26.1	1.5	-7.6	nt	nt
N#CCCN(C(=O)CCl)c1cccc(Cl)c1	26.9	-1.5	21.4	2.3	0.5	-8.2	nt	nt
Cc1cccc(NC(=O)c2cc3ccccc3oc2=O)c1	nt	nt	nt	20.3	19.6*	28.1	32.7*	13.2*
C/C(=N\Nc1nncc2ccccc12)c1cccc(OC(F)F)c1	nt	nt	nt	38.7	24.8*	80.9*	39.8*	23.2*
O=C(C1CCCCC1)N1CCN=C1SCc1cccc([N+](=O)[O-])c1	-0.5	-24.5	2.5	1.8	-3.2	-3.5	nt	nt
CC1=C(C(=O)N(C)C)CC(CC(=O)NCCCN(C)C)C(=O)N1CCCN1CCCC1=O (stereo not given)	nt	nt	nt	nt	nt	-8.9	nt	nt
Cc1nc(N/N=C/c2ccccn2)sc1C	88.6*	69.5*	79.8*	nt	80.5*	nt	90.1*	86.4*
COc1ccc(CCNC(=O)c2cc(-c3cc(Cl)cc(Cl)c3)oc2C)cc1	-9.7	-3.1	-0.7	9.3	18.9*	1.5	6.4	-4.2
Cc1cccc(NC2=C(NC(=O)c3ccccc3)C(=O)c3ccccc3C2=O)c1	-24.8	13.5	-1.1	12.1	6.3	-7.2	nt	nt
Cc1cccc(Nc2nc3c(s2)CCCC3)c1	-9.4	-10.8	-71.8	8.9	-7.9	4.3	nt	nt
Cc1cccc(C)c1NC(=O)/C(C#N)=C/c1ccc(-c2ccc(C(=O)O)cc2)o1	nt	nt	nt	-11.0	33.9*	4.4	35.9*	-9.5
CN(C)c1ccc(Nc2nc(N)c3ccccc3n2)cc1	nt	nt	nt	9.7	70.5*	83.9*	92.1*	78.3*
CCOC(=O)[C@]12CCCC=C1N(Cc1cccc3ccccc13)C(=O)[C@H](CC(=O)N1CCC(c3ccccc3)CC1)C2	nt	nt	nt	nt	nt	10.1	nt	nt
CCC(=O)N1CCc2cc(S(=O)(=O)N(CC)c3cccc(C)c3)ccc21	3.2	5.0	5.2	8.9	61.7*	22.1	-3.9	-5.7
CC(=O)OCC(O)C1(O)CCC2C3CCC4=CC(=O)CCC4(C)C3C(O)CC21C (stereo not given)	nt	nt	nt	nt	nt	6.7	nt	nt
O=c1[nH]c(-c2cccnc2)nc2sc(-c3ccccc3)cc12	11.1	20.4	-18.6	nt	5.1	-4.3	nt	nt
C[n+]1cccc(C2C(C#N)=C(N)Oc3c2ccc2ccccc32)c1 (stereo not given)	nt	3.5	nt	1.9	17.8*	19.5	-2.4	-13.8
CCOC(=O)c1cnc2cc(-c3ccc(Cl)cc3)nn2c1N	15.8	17.4	-30.5	16.4	-0.1	5.3	nt	nt
O=C(Nc1ccc(N2CCN(C(=O)c3cccs3)CC2)cc1)c1ccco1	nt	nt	nt	9.6	3.2	13.6	nt	nt
CC1CCN(c2ccc(/C=N\Nc3nncn3N)cc2[N+](=O)[O-])CC1	-0.8	20.6	-20.9	nt	60.1*	-5.2	-4.3	-7.8
O=C(/C=C/c1ccco1)NCCCN1CCOCC1	2.7	25.2	-4.0	-0.2	-1.2	0.4	nt	nt
Cn1c(=O)c2cc(NC(=O)OCCF)ccc2n1Cc1cccc(C(F)(F)F)c1	nt	nt	nt	nt	nt	-0.1	nt	nt
O=C(CNC(=O)Cc1ccc(Cl)cc1)NCC(=O)N1CCCCC1	nt	nt	nt	-8.3	22.7*	4.9	-3.3	-7.4
N#Cc1cccc(-c2csc(C(O)(c3ccccc3)C(F)(F)F)n2)c1 (stereo not given)	nt	nt	nt	nt	nt	27.2	nt	nt
SMILES	STAT3 blocker	PPC-1+TRAIL kill	STAT1 blocker	HSF1 inh	HSP90 refold inh	TRAIL sens C8	HSP90 inh confirm	luciferase ctr
CN1CCN(c2nc(-c3ccc(C(C)(C)C)cc3)nc3ccccc23)CC1	nt	nt	nt	-80.1*	54.4*	71.3*	52.4*	49.2*
COc1ccc(N(C(C)C(=O)Nc2ccc(S(=O)(=O)N3CCCCC3)cc2)S(C)(=O)=O)cc1 (stereo not given)	nt	nt	nt	3.5	18.1*	13.6	-6.5	-13.2
CCCc1sc(N/N=C/c2ccccn2)nc1-c1ccc(F)cc1	13.4	-3.7	-1.6	15.5	63.9*	5.2	-2.0	-11.4
COc1ccc(C(=O)Nn2c(SCC(=O)c3ccc(Cl)cc3)nc3ccccc3c2=O)cc1	25.9	40.7	16.0	-70.7*	77.2*	13.8	52.7*	45.6*
CCc1nnc(NC(=O)c2n[nH]c(=O)c3ccccc23)s1	nt	4.5	nt	-2.5	26.4*	0.9	-6.4	-8.9
O=C(O)c1ccc(/C=N/Nc2ccc(F)cc2F)cc1	-19.1	26.8	-16.5	16.5	46.2*	6.7	77.9*	57.8*
O=C(Cc1c(F)cccc1Cl)NNC(=O)c1ccncc1	nt	nt	nt	nt	nt	-11.8	nt	nt
Cc1[nH]n(-c2ccccc2)c(=O)c1C(c1ccc(O)c([N+](=O)[O-])c1)c1c(C)[nH]n(-c2ccccc2)c1=O	-8.5	nt	-12.3	14.0	25.5*	-1.4	-2.8	-2.6
COc1ccc(-c2nnc(SCC(=O)c3cc(C)n(Cc4cccs4)c3C)o2)cc1	-0.8	5.5	1.7	4.2	5.0	-5.4	nt	nt
CCc1ccc(S(=O)(=O)/N=C2\C=C(Nc3ccc(C(=O)O)cc3)C(=O)c3ccccc32)cc1	nt	nt	nt	7.1	93.0*	28.8	95.7*	-3.3
O=C(O)c1ccc(-c2ccc(-c3ccccc3)cc2)s1	nt	nt	nt	-50.7*	93.6*	33.8	93.4*	83.4*
C/C(=N\Nc1nncc2ccccc12)c1ccc(O)cc1	nt	nt	nt	-1.0	20.3*	59.8*	31.7*	12.1*
COC(=O)[C@H](Cc1ccccc1)NC(=O)/C=C/[C@H]1O[C@@H](n2ccc(=O)[nH]c2=O)[C@H](O)[C@@H]1O	nt	nt	nt	nt	nt	-7.2	nt	nt
CC(C)c1cccc(C(C)C)c1NC(=O)CCN1C(=O)NC2(CCCC2)C1=O	nt	nt	nt	nt	nt	-3.5	nt	nt
Cc1ccc(NCC(O)C(O)C(O)CO)c(N=Nc2ccccc2)c1C (stereo not given)	nt	19.3	nt	-1.2	23.9*	-3.8	-16.7	-6.0
Cc1ccc(C)c(S(=O)(=O)N2CCC(c3nc4c(nnn4Cc4ccc5c(c4)OCCO5)c(=O)[nH]3)CC2)c1	nt	nt	nt	3.6	21.5*	9.4	25.3*	-3.7
CC(C)(C)c1ccc(/C=N/Nc2ccc(C(=O)O)cc2)cc1	88.1*	-0.5	73.6*	-86.4*	58.4*	16.6	85.7*	82.8*
N#CCC(=O)Nc1ccc(C(=O)OCC(=O)c2ccc3c(c2)OCCO3)cc1	22.0	11.3	-16.9	4.3	20.4*	-5.0	31.5*	-2.6
Cc1cc(NC2CCCC2)n2ncc(-c3ccccc3)c2n1	nt	nt	nt	-67.2*	59.1*	59.4*	71.4*	70.4*
CCC(=O)N1CCc2cc(S(=O)(=O)CCC(=O)NCc3ccco3)ccc21	5.7	36.2	0.0	-5.1	23.0*	-6.1	-6.2	-9.7
CCOC1=C2[C@@H](CN(S(=O)(=O)c3ccc(C)cc3)[C@H]2c2ccccc2)[C@H]2C(=O)N(c3ccccc3)C(=O)[C@H]2C1	nt	nt	nt	nt	nt	-0.6	nt	nt
COc1cc(NCCCC(C)N)c2ncccc2c1 (stereo not given)	1.3	nt	-3.6	17.6	23.1*	17.8	5.0	-6.2
